Data taken from PubChem BioAssay (NCI).
About 83,000 compounds went through this panel and 20% of them were active in at least one assay; those are over-represented in the sample as a whole.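 Cells were grown in 96-well plates and exposed to the test compound at a single concentration for 48 hours; results are reported as percent growth, with values below 10 considered active.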 Active and inactive are the calls of the source.

Legend:
Assay in all cases: NCI-60 one-dose screen, 48 h (100 = growth as untreated, 0 = no growth, -100 = all killed)
Settings in all cases: 10 µM unless noted
HCT-15 colon = test system: HCT-15 colon
HT29 colon = test system: HT29 colon
SNB-75 CNS = test system: SNB-75 CNS
SNB-19 CNS = test system: SNB-19 CNS
U251 CNS = test system: U251 CNS
PC-3 prostate = test system: PC-3 prostate
SK-MEL-5 melanoma = test system: SK-MEL-5 melanoma
UACC-62 melanoma = test system: UACC-62 melanoma
LOX IMVI melanoma = test system: LOX IMVI melanoma
SK-MEL-28 melanoma = test system: SK-MEL-28 melanoma
SK-MEL-2 melanoma = test system: SK-MEL-2 melanoma
SN12C renal = test system: SN12C renal
UO-31 renal = test system: UO-31 renal
TK-10 renal = test system: TK-10 renal
ACHN renal = test system: ACHN renal
CAKI-1 renal = test system: CAKI-1 renal
A498 renal = test system: A498 renal
CCRF-CEM leukemia = test system: CCRF-CEM leukemia
MOLT-4 leukemia = test system: MOLT-4 leukemia
EKVX NSCLC = test system: EKVX NSCLC

Measured: growth

COc1cc2nc(N3CCC[C@@H](NC4=CC(=O)c5ccccc5C4=O)C3)nc(N)c2cc1OC
inactive: PC-3 prostate 23% | SK-MEL-5 melanoma 94% | UACC-62 melanoma 87.8% | SK-MEL-28 melanoma 109% | SK-MEL-2 melanoma 109% | SN12C renal 95.9% | UO-31 renal 46% | ACHN renal 72% | CAKI-1 renal 64.9% | A498 renal 107%
active: HCT-15 colon -67.2% | HT29 colon -59.8% | SNB-75 CNS -92.3% | SNB-19 CNS -49.7% | U251 CNS -89.3% | LOX IMVI melanoma -65.3% | TK-10 renal -49.3% | CCRF-CEM leukemia -20.9% | MOLT-4 leukemia -37.1%

O=C1OC(c2ccccc2)=N/C1=C\c1ccc([N+](=O)[O-])cc1
inactive: HCT-15 colon 104% | HT29 colon 98.8% | SNB-75 CNS 84.8% | SNB-19 CNS 107% | U251 CNS 102% | PC-3 prostate 94.4% | SK-MEL-5 melanoma 99.2% | UACC-62 melanoma 95.5% | LOX IMVI melanoma 96.9% | SK-MEL-28 melanoma 102% | SK-MEL-2 melanoma 105% | EKVX NSCLC 99.9% | SN12C renal 100% | UO-31 renal 91.7% | TK-10 renal 97.4% | CAKI-1 renal 91.5% | A498 renal 87.4% | CCRF-CEM leukemia 114% | MOLT-4 leukemia 102%

O=C(C[N+](=O)[O-])c1ccc(Cl)cc1
inactive: HCT-15 colon 103% | HT29 colon 113% | SNB-75 CNS 94.9% | SNB-19 CNS 111% | U251 CNS 107% | PC-3 prostate 97.3% | SK-MEL-5 melanoma 104% | UACC-62 melanoma 101% | LOX IMVI melanoma 96.4% | SK-MEL-28 melanoma 106% | SK-MEL-2 melanoma 119% | EKVX NSCLC 107% | SN12C renal 107% | UO-31 renal 90.3% | TK-10 renal 109% | ACHN renal 111% | CAKI-1 renal 95.2% | CCRF-CEM leukemia 104% | MOLT-4 leukemia 106%

O=C(Nc1cccc(C(F)(F)F)c1)Nc1ccc(OCc2nnc(-c3ccccc3)o2)c(F)c1
inactive: HCT-15 colon 26.7% | HT29 colon 43.2% | SNB-75 CNS 19.2% | SNB-19 CNS 46.6% | U251 CNS 29.5% | SK-MEL-5 melanoma 56.2% | UACC-62 melanoma 41.4% | LOX IMVI melanoma 46.8% | SK-MEL-28 melanoma 62.5% | SK-MEL-2 melanoma 67.8% | SN12C renal 52.8% | UO-31 renal 26.9% | TK-10 renal 60.2% | CAKI-1 renal 36.9% | A498 renal 43.5% | MOLT-4 leukemia 17%
active: PC-3 prostate 5.14% | ACHN renal 6.63% | CCRF-CEM leukemia 8.15%

O=C(CSc1nc(-c2ccc(Cl)cc2)cn1-c1ccc(Cl)cc1)c1ccc(Br)cc1
inactive: HCT-15 colon 85.2% | HT29 colon 66.9% | SNB-75 CNS 44.4% | SNB-19 CNS 77.8% | U251 CNS 37.5% | PC-3 prostate 50.3% | SK-MEL-5 melanoma 94.9% | UACC-62 melanoma 72.1% | LOX IMVI melanoma 73.4% | SK-MEL-28 melanoma 87.1% | SK-MEL-2 melanoma 87% | EKVX NSCLC 69.1% | SN12C renal 62.6% | UO-31 renal 45.5% | TK-10 renal 93% | ACHN renal 22.4% | CAKI-1 renal 78.7% | CCRF-CEM leukemia 92.8% | MOLT-4 leukemia 90.7%

CCOC(=O)c1cc(/C(=N\O)c2cc(OC)c(OC)c(OC)c2)n2c(C)cccc12
inactive: HCT-15 colon 25.7% | SNB-19 CNS 42.5% | U251 CNS 26.2% | PC-3 prostate 31.4% | SK-MEL-5 melanoma 14.5% | UACC-62 melanoma 27% | LOX IMVI melanoma 37.9% | SK-MEL-28 melanoma 58.4% | SK-MEL-2 melanoma 21.8% | EKVX NSCLC 36.6% | SN12C renal 54.3% | UO-31 renal 54% | TK-10 renal 21.2% | CAKI-1 renal 36% | CCRF-CEM leukemia 22.5% | MOLT-4 leukemia 28.5%
active: HT29 colon 9.58% | SNB-75 CNS 9.5% | A498 renal -1.4%

Cc1ccc(-c2csc3nc(C)c(CCCl)c(=O)n23)cc1
inactive: HCT-15 colon 98.5% | HT29 colon 105% | SNB-75 CNS 74.7% | SNB-19 CNS 100% | U251 CNS 106% | PC-3 prostate 83.5% | SK-MEL-5 melanoma 89.7% | UACC-62 melanoma 88.2% | LOX IMVI melanoma 89.1% | SK-MEL-28 melanoma 113% | SK-MEL-2 melanoma 94.5% | EKVX NSCLC 76.8% | SN12C renal 101% | UO-31 renal 70.4% | TK-10 renal 113% | ACHN renal 99% | CAKI-1 renal 88% | CCRF-CEM leukemia 104% | MOLT-4 leukemia 85.6%

CC(C)N(Cc1ccc(CN(C(=O)CCl)C(C)C)cc1)C(=O)CCl
inactive: SNB-19 CNS 63.2% | PC-3 prostate 29.7% | SK-MEL-5 melanoma 17.9% | SK-MEL-28 melanoma 33.1% | SK-MEL-2 melanoma 44.9% | EKVX NSCLC 82.6% | SN12C renal 15.4% | TK-10 renal 70.5% | CAKI-1 renal 33.6%
active: HCT-15 colon 0.15% | HT29 colon -49.7% | SNB-75 CNS -60.5% | U251 CNS -41% | UACC-62 melanoma 2.74% | LOX IMVI melanoma -61.2% | UO-31 renal -83.6% | ACHN renal 5.84% | CCRF-CEM leukemia -29.4% | MOLT-4 leukemia 8.54%

Nc1c(C(=O)Nc2cccc(C(F)(F)F)c2)sc2nc3c(cc12)CCCCCC3
active: HT29 colon 0.128% | SNB-75 CNS -34% | U251 CNS -18.4% | SN12C renal 5.73% | UO-31 renal -2.04% | TK-10 renal 5% | ACHN renal -35.6% | A498 renal -28.3%
inactive: HCT-15 colon 19.3% | SNB-19 CNS 25.9% | PC-3 prostate 52.4% | SK-MEL-5 melanoma 25.8% | UACC-62 melanoma 23.9% | LOX IMVI melanoma 21.5% | SK-MEL-28 melanoma 10.4% | SK-MEL-2 melanoma 51.4% | CAKI-1 renal 20.8% | CCRF-CEM leukemia 51% | MOLT-4 leukemia 45.6%

CCCC1OC(c2ccc(C(C)C)cc2)OCC1CC (stereo not drawn)
inactive: HCT-15 colon 103% | HT29 colon 97% | SNB-75 CNS 87.6% | SNB-19 CNS 106% | U251 CNS 95.7% | PC-3 prostate 78.7% | SK-MEL-5 melanoma 104% | UACC-62 melanoma 102% | LOX IMVI melanoma 97.7% | SK-MEL-28 melanoma 104% | SK-MEL-2 melanoma 98.4% | EKVX NSCLC 101% | SN12C renal 105% | UO-31 renal 101% | TK-10 renal 97.1% | ACHN renal 99.5% | CAKI-1 renal 90.9% | CCRF-CEM leukemia 95.9% | MOLT-4 leukemia 93.3%

CCN1C(=O)N(CC)C2C1NN=c1s/c(=C3\C(=O)N(C4CCCC4)c4ccccc43)c(=O)n12 (stereo not drawn)
inactive: HCT-15 colon 15.8% | SNB-19 CNS 34.9% | U251 CNS 18.3% | PC-3 prostate 25.3% | SK-MEL-5 melanoma 12.7% | UACC-62 melanoma 34.9% | LOX IMVI melanoma 30.3% | SK-MEL-28 melanoma 57.9% | SK-MEL-2 melanoma 41.3% | EKVX NSCLC 56.1% | SN12C renal 31.6% | UO-31 renal 37.2% | TK-10 renal 24.4% | ACHN renal 31.9% | CAKI-1 renal 32.1%
active: HT29 colon 1.3% | SNB-75 CNS -21.9% | MOLT-4 leukemia 7.37%

COC(=O)CCCCCCN=Cc1c(O)c(O)c(C(C)C)c2cc(C)c(-c3c(C)cc4c(C(C)C)c(O)c(O)c(C=NCCCCCCC(=O)OC)c4c3O)c(O)c12
inactive: HCT-15 colon 13.1% | SNB-75 CNS 59.4% | SNB-19 CNS 17.6% | U251 CNS 11.5% | PC-3 prostate 16% | SK-MEL-5 melanoma 43.4% | UACC-62 melanoma 17.7% | LOX IMVI melanoma 21.4% | SK-MEL-28 melanoma 36.1% | SK-MEL-2 melanoma 24.7% | EKVX NSCLC 23.9% | SN12C renal 22.8% | UO-31 renal 21.8% | TK-10 renal 12.4% | ACHN renal 21.6% | CAKI-1 renal 65.4% | CCRF-CEM leukemia 16.1% | MOLT-4 leukemia 15.8%
active: HT29 colon 6.88%

CSc1ccccc1C#C/C=C\C#Cc1ccccc1N1CCCC1=O
inactive: HCT-15 colon 37.6% | HT29 colon 24.1% | SNB-75 CNS 47% | SNB-19 CNS 88.5% | U251 CNS 34.3% | PC-3 prostate 46.2% | SK-MEL-5 melanoma 22.2% | UACC-62 melanoma 34.4% | LOX IMVI melanoma 30.8% | SK-MEL-28 melanoma 50.1% | SK-MEL-2 melanoma 35.4% | EKVX NSCLC 55.3% | SN12C renal 72.1% | UO-31 renal 23.3% | TK-10 renal 83.1% | ACHN renal 57.9% | CAKI-1 renal 70.2% | CCRF-CEM leukemia 23.6% | MOLT-4 leukemia 27.4%

Cc1cccc2cc(/C=C/C(=O)/C=C/c3ccc(Cl)cc3)c(=O)[nH]c12
inactive: HCT-15 colon 43.6% | SNB-75 CNS 79.7% | SNB-19 CNS 49.5% | U251 CNS 10.6% | PC-3 prostate 33.8% | SK-MEL-5 melanoma 91.2% | UACC-62 melanoma 30.4% | SK-MEL-28 melanoma 75.4% | SK-MEL-2 melanoma 91% | EKVX NSCLC 62.5% | SN12C renal 47.6% | UO-31 renal 69.7% | TK-10 renal 105% | CAKI-1 renal 91.1% | A498 renal 63.1% | CCRF-CEM leukemia 14.7% | MOLT-4 leukemia 32.4%
active: HT29 colon 7.76% | LOX IMVI melanoma 4.24%

N=C(N)c1ccc(-c2ccc(-c3ccc(Cl)cc3)o2)nc1
active: HCT-15 colon -75.1% | HT29 colon -92.9% | SNB-75 CNS -97.8% | SNB-19 CNS -87.2% | U251 CNS -98.1% | PC-3 prostate -90% | SK-MEL-5 melanoma -98.8% | UACC-62 melanoma -96.8% | LOX IMVI melanoma -90.4% | SK-MEL-28 melanoma -94.2% | SK-MEL-2 melanoma -90.7% | SN12C renal -80.7% | UO-31 renal -85.8% | TK-10 renal -95.1% | ACHN renal -91.5% | CAKI-1 renal -85.5% | A498 renal -58.4% | CCRF-CEM leukemia -57.5%
inactive: MOLT-4 leukemia 102%

Nc1cc2c(cc1N)-c1cc(N)c(N)cc1C2
inactive: HCT-15 colon 97.4% | HT29 colon 107% | SNB-75 CNS 79.9% | SNB-19 CNS 107% | U251 CNS 99.1% | PC-3 prostate 80.5% | SK-MEL-5 melanoma 101% | UACC-62 melanoma 99.9% | LOX IMVI melanoma 94% | SK-MEL-28 melanoma 115% | SK-MEL-2 melanoma 111% | EKVX NSCLC 89.2% | SN12C renal 94.9% | UO-31 renal 53.9% | TK-10 renal 110% | ACHN renal 96% | CAKI-1 renal 93.8% | CCRF-CEM leukemia 88.2% | MOLT-4 leukemia 92.3%
